Experimental findings from PubChem BioAssay AID1347076 (National Center for Advancing Translational Sciences (NCATS), 2019) are described below.

Among all 400,000 compounds or so, about 13,000 (3.2%) were called active. Entries that show only a call come without a potency. About 18% were inconclusive and are not listed. Calls come from the whole dose curve; as a rule, active = well fitted cell-killing curve with a large enough effect; inconclusive = small, poorly fitted or top-dose-only effect, or effect the other way; inactive = flat fitted curve, though single readings scatter. Only a selection was taken, and actives are over-represented in it overall.
Potency is the fitted concentration of half-maximal effect.

The assay is described as follows: qHTS assay for MDR1-selective chemotherapeutics: Primary screen using the drug-selected MDR subline cells KB-V1. Note: nearly all actives have a fitted effect of over 60% in size. The note with it: KB-V1 MDR cells viability, CellTiter-Glo, 72 h; series mostly up to 46.1 µM. Summed up:
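Cytotoxicity via CellTiter-Glo luminescence after 72 h compound exposure at 37 degrees C. Cells: drug-selected KB-V1 line, DMEM phenol-red free plus 10% FBS. Compounds tested at multiple concentrations; normalized data fitted to concentration-effect curves.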
In general terms: In qHTS, concentration-response curves come from the screen itself.
For the molecule `O=C(CCNC(=O)c1ccccc1)Nc1nc2ccccc2s1`, the Potency entry is “inactive”.
Then `CC(C)(C)c1ccc(C(=O)C[n+]2cccc3cc(Cl)ccc32)cc1`, with “inactive”; and `Cn1c(SCC(=O)OC2CCCCC2)nnc1-c1ccc(S(=O)(=O)N2CCCC2)cc1`, with “inactive”; and `COc1cccc(NC(=O)CN(C)C(=O)/C=C/c2cn(-c3ccccc3)nc2-c2cccs2)c1`, with “inactive”.
Then `CSc1ncccc1C(=O)N1CCCC(Nc2ccc(F)c(F)c2)C1` (centres undefined), with “inactive”; and `CCOC(=O)c1c(NC(=O)CSc2nnc(Cc3csc(N)n3)n2C)sc(C)c1C`, with “inactive”.
With `CN(CC(=O)Nc1cccc2c1CCCC2)S(=O)(=O)c1ccc(Cl)cc1` the entry was “inactive”; with `CN1c2ccc(C=O)c3c(C=O)ccc(c23)N(C)C1(C)C`, 18.4 µM (active); with `CN(CC(=O)NCCc1ccccn1)S(=O)(=O)c1ccc(Cl)cc1`, “inactive”.
`COc1ccc2c(c1)CCc1cn3ncc(C#N)c3nc1-2`: the Potency is 1.3 µM (active).
Consider `c1c2c(cc3sc(N4CCCCC4)nc13)OCCO2`, for which the Potency was 20.6 µM (active).
Regarding `CC(C)(C)c1ccc(C(=O)NCc2ccco2)cc1`, the Potency result was “inactive”.
Then `CC(C)Oc1cc(F)ccc1-c1cc(C(=O)Nc2cccc(Cl)c2)[nH]n1`, with “inactive”; and `Cc1cc2c(C)nc(N/N=C/c3ccccc3)nc2o1`, with 23.1 µM (active).
On to `Cc1cc2nc(-c3ccco3)c(Cc3cccc(F)c3)n2c(C)c1Br`, for which the Potency result is “inactive”.
With `CN(NC(=O)c1ccccc1)c1nc2ccccc2nc1C(F)(F)F` the figure was 4.61 µM (active).
For the molecule `CCCCCc1c(-c2ccc(OC)c(OC)c2)ncn1CCc1ccccc1OC`, the Potency is 14.6 µM (active).
In the case of `CCc1c(C)nc(N2CCN(Cc3ccccc3)CC2)[nH]c1=O`, the Potency entry was “inactive”.
With `CCNC(=O)C1(C)CCCN1C(=O)c1ccc(N(C)C)cc1` (centres undefined) the entry was “inactive”; with `CCOc1ccccc1NC(=S)C(=C([O-])c1ccc2c(c1)OCCO2)[n+]1ccc(CC)cc1`, “inactive”; with `CCC(=O)N1CCc2cc(S(=O)(=O)NC(CC(C)C)C(=O)NCCc3cccc(C)c3)ccc21` (centres undefined), “inactive”.
Take `CN(C)C(CNC(=O)Cc1ccc([N+](=O)[O-])cc1)c1ccccc1` (centres undefined): the Potency entry was “inactive”.
With `Cc1ccc(OCCC(=O)OCC(=O)N2c3ccccc3NC(=O)C2(C)C)cc1` the entry was “inactive”; with `c1ccc(-c2nnc(SCc3nc4ccccc4[nH]3)o2)cc1`, 20.6 µM (active).
Then `CCC1CN(S(=O)(=O)c2cc(-c3cc(C)no3)ccc2C)c2cc(C)ccc2O1` (centres undefined), with “inactive”; and `CCN(CC)c1ccc(NC(=O)CN2CCN(CC(=O)Nc3ccc(Cl)cc3)CC2)cc1`, with “inactive”.
With `COc1ccc(NC(=O)C(c2ccncc2)n2c(=O)c(-c3cc4ccccc4[nH]3)nc3ccccc32)cc1` (centres undefined) the entry was “inactive”; with `CCn1cc2nc(SCc3cccc(F)c3)n(CCc3ccccc3)c(=O)c2n1`, “inactive”.
For `COc1ccccc1NC(=O)COC(=O)COc1ccccc1F`, the Potency result was “inactive”.
Then `O=C(c1cnn(-c2ccc(F)cc2)c1-n1cccc1)N1CCN(c2ccc(F)cc2)CC1`, with 23.1 µM (active); and `CC1CCCCN1Cc1c(O)ccc2c(=O)c(-c3cccc(Cl)c3)c(C(F)(F)F)oc12` (centres undefined), with “inactive”.
Then `Cc1cccc(NC(=O)Nc2ccc(OCc3ccccc3)cc2)n1`, with “inactive”.
Then `CCn1ncc(C2=NOC(C(=O)N3CCN(c4ccccc4)CC3)C2)c1C` (centres undefined), with “inactive”.
With `Cc1cc2nc(-c3ccc(Cl)cc3)c(Cc3cccc(F)c3)n2c(C)c1Br`, the Potency entry was “inactive”.
For the molecule `O=C(NCCc1ccc(Cl)cc1)c1cccc(N2CCCC2=O)c1`, the Potency entry is “inactive”.
Then `COc1ccc(S(=O)(=O)Nc2cccnc2)c(Cl)c1Cl`, with “inactive”; and `Cc1ccc(-c2nn3c(=O)cc(CN4CCN(S(=O)(=O)c5ccc(Cl)cc5)CC4)nc3s2)cc1`, with “inactive”.
In the case of `COc1ccc(C2=NN(C(=O)CSc3nnnn3C)C(c3ccco3)C2)cc1` (centres undefined), the Potency result was “inactive”.
With `CSc1ccc(S(=O)(=O)NC2CCCCC2)cc1` the entry was “inactive”.
Then `COc1cc(OC)cc(C(=O)Nc2cc3nn(-c4ccccc4)nc3cc2Cl)c1`, with “inactive”.
Then `O=C(Nc1ccc(F)cc1F)c1cnn(-c2ccc(F)cc2)c1-n1cccc1`, with “inactive”; and `CCc1ccc(NC(=O)CSc2nc3ccccc3c(=O)n2CCN2CCOCC2)cc1`, with 8.2 µM (active).
As for `COc1ccc(C(=O)c2oc3ccc(Br)cc3c2NC(C)=O)cc1`, the Potency entry is “inactive”.
`CC(C)c1cc(C(=O)N/N=C/C(Br)=C/c2ccccc2)n[nH]1`: the Potency entry was “inactive”.
With `Cc1ccccc1-c1nc(NC(C)C)nc2cc(-c3ccccc3)sc12`, the Potency result is “inactive”.
For the molecule `Cc1ccccc1NC(=O)C1CCN(C(=O)NC2CCCCC2)CC1`, the Potency entry was “inactive”.
With `Cc1cc(C)c2cc(C#N)c(N3CCNCC3)nc2c1` the entry was “inactive”; with `CCCNC(=O)c1cc(C2CCCN(C(=O)c3ccc4c(c3)CCO4)C2)on1` (centres undefined), “inactive”; with `Cc1ccc(NC(=O)CSc2cccc3cccnc23)c(C)c1`, “inactive”.
Then `CC1=NN(C(=O)Cc2ccc(C)cc2)C(O)(c2cccnc2)C1` (centres undefined), with “inactive”; and `Cc1[nH]c2ccccc2c1C(=O)C(C)Sc1nnc(C2CC2)o1` (centres undefined), with 7.31 µM (active).
Then `CCCCC(=O)N(C)c1c(CC)nc2c(OCc3ccc(S(C)(=O)=O)cc3)cccn12`, with “inactive”.
For the molecule `S=c1[nH]c(=S)c2n[nH]nc2[nH]1`, the Potency entry was “inactive”.
With `O=C(Nc1ccc(Cl)c(C(F)(F)F)c1)C1Cc2c(-c3ccccc3Oc3ccccc3)ccnc2O1` (centres undefined) the entry was “inactive”; with `O=c1cc(CCl)nc2scc(-c3ccccc3)n12`, “inactive”; with `CSc1ccc(CNC(=O)C2(C)CCCN2C)cc1` (centres undefined), “inactive”.
With `O=C(NNC1=NCCC1)c1cccc(S(=O)(=O)N2CCCCC2)c1` the entry was “inactive”; with `OC(COc1ccccc1)CN1CCN(c2cccc(Cl)c2)CC1` (centres undefined), “inactive”; with `Clc1ccc(-n2nnnc2CN2CCCCC2)cc1Cl`, 13 µM (active).
Regarding `NC(Cc1ccc(F)cc1)c1csc(Nc2nncc3ccccc23)n1` (centres undefined), the Potency entry was “inactive”.
In the case of `COc1cc2nc(C#Cc3nc4cc(OC)c(OC)cc4[nH]3)[nH]c2cc1OC`, the Potency result was “inactive”.
Then `OC[C@@H]1CN(Cc2ccc3c(c2)OCO3)C[C@H](n2cnc3c(NCc4ccco4)ncnc32)O1`, with “inactive”.
Then `CC(=O)NN=C(C)c1ccc(NC(=O)C2CC2)cc1`, with “inactive”; and `COc1ccc(N(CC(=O)NCCc2ccc(Cl)cc2)S(=O)(=O)c2c(C)nn(C)c2C)cc1`, with “inactive”.
Then `CN(Cc1ccc(C(F)(F)F)cc1)C(=O)[C@H]1O[C@@H](n2cnc3c(N)ncnc32)[C@H](O)[C@@H]1O`, with “inactive”; and `COc1ccc(Nc2cc(C)nc(-n3nc(C)cc3C)n2)cc1`, with 0.231 µM (active); and `CCC(=O)Nc1c(S(=O)(=O)c2ccccc2)c2nc3ccccc3nc2n1Cc1ccccc1`, with 4.11 µM (active).
Take `CCn1c(CSc2ncccn2)nnc1SCC(=O)N1c2ccccc2CC1C` (centres undefined): the Potency is 11.6 µM (active).
With `COc1ccc(OC)c(C(O)c2ncc(-c3cccc(C(F)(F)F)c3)[nH]2)c1` (centres undefined) the entry was “inactive”.
